p53 reactivation: re-activators of mutant p53 | H1299 p53-A138V BP100-luciferase reporter, luminescence, 24 h | Potency, µM (series often up to 92.2 µM), inactives show top-dose activity change, positive = activation, usual class: activators | 0.063% of 320,000 active | AID 504706; also: % of control where 0% means no effect; nearly all actives have a fitted effect of over 45% in size
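H1299 (p53-null), stable ts p53-A138V + BP100-Luc; 1000 cells/well, Opti-MEM/10% FBS; cpd 4 pt, 1:5; 24 h, 37 deg C, 5% CO2; detection reagent 10 min RT; luminescence.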
ELG1 genotox: genotoxicity induction in ELG1-luciferase HEK293T cells. HEK293T ELG1-luciferase reporter, luminescence, 16 h. Potency, µM (highest dose often 46 µM), inactives show at the highest dose activity change, positive = activation, hits mostly activators. 1.3% of 330,000 active. AID 504466; also: % of control where 0% means no effect; nearly all actives have a fitted effect of over 60% in size
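Screening used a luciferase reporter fused to human ELG1 in HEK293T cells. Luminescence was read on a CCD plate imager after 16 hr exposure and 30 min ONE-Glo incubation.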
Rab9 prom act: Rab9 promoter activation | Huh7 Rab9 promoter-luciferase reporter, luminescence, 24 h | Potency, µM (doses to about 9.22 µM), for inactives: at the highest dose activation, negative = inhibition, actives largely listed as activators | 2.8% of 320,000 active | AID 485297; also: % of control where 0% means no effect; nearly all actives have a fitted effect of over 60% in size
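Stable Rab9-luc Huh7, 1500 cells/well, 2 h settle; cmpd in DMSO, 24 h, 37 °C/5% CO2; luciferase reagent 10 min RT; luminescence.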
FLuc modulator: inhibits or activates purified firefly luciferase, miR-21 counter-screen; AID 588342; P08659; 6.9% of 360,000 active; purified FLuc, Km substrates, luminescence inhibition; Potency, µM (doses to about 57.5 µM), without a hit: at the highest dose activity change, negative = inhibition, hits mostly inhibitors;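 also: plate controls were vehicle for no effect and reference inhibitor for full effect; nearly all actives have a fitted effect of over 55% in size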
Target sequence (P08659 whole entry, looked up): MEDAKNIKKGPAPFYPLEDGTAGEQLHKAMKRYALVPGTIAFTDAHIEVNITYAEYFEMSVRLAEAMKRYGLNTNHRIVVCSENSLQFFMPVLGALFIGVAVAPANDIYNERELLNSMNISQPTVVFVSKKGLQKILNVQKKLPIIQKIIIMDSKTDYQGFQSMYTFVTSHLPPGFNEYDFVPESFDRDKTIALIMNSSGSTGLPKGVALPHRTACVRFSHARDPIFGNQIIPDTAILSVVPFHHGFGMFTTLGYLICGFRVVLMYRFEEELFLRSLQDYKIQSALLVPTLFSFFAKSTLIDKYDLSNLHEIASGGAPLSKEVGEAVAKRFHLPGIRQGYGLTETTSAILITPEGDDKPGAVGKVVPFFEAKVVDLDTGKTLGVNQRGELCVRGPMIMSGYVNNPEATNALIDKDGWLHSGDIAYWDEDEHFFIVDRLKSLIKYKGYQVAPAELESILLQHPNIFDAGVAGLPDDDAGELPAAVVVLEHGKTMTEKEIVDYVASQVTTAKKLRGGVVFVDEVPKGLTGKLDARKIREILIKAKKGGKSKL
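Purified P. pyralis luciferase (10nM final) with 10uM D-luciferin and 10uM ATP (Km levels) in 50mM Tris acetate pH 7.5, 10mM Mg acetate, 0.01% Tween-20, 0.05% BSA; qHTS 6-point titration, ~60 µM downward; luminescence read.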
SMN2 splice enh: enhancers of SMN2 splice variant expression | 2.8% of 210,000 active | HEK293 SMN2-luciferase splicing reporter, luminescence, 30-36 h | Potency, µM (doses to about 46.1 µM), for inactives: at the highest dose activity change, positive = activation, actives largely listed as activators | AID 1458; also: % of control where 0% means no effect; nearly all actives have a fitted effect of over 55% in size
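HEK293 cells carry an SMN2 minigene-luciferase reporter in which exon 7 inclusion puts luciferase in frame. Cells were seeded at 2000 cells/well, attached for 10-12 hours, then exposed to compounds for 30-36 hours at 37C before ONE-Glo luminescence.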
NPC1 promoter act: activators of NPC1 promoter; Huh7 NPC1 promoter luciferase reporter, 24 h; Potency, µM (doses to about 9.22 µM), without a hit: top-dose activation, hits mostly activators; 2.4% of 320,000 active; also: % of control where 0% means no effect; nearly all actives have a fitted effect of over 60% in size
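Huh7 cells stably carrying NPC1 promoter–luciferase, plated in Opti-MEM with 10% FBS for 2 h, were exposed to compound in DMSO for 24 h at 37 °C; luciferase reagent was added for 10 min and luminescence read.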
Active calls of the source: *; u = inconclusive; x = no result given; [ ] = dose if it differs, or a comment. The list is not random: actives were taken first. Their share in the collection is about 7.4%. Calls follow the shape of the dose curve; as a rule, active = well fitted curve in the direction sought with a large enough effect; inconclusive = small, poorly fitted or top-dose-only effect, or another doubt; inactive = no such curve, though single readings can be large; an effect the other way counts as inactive or inconclusive. Potency is read from the fitted curve at half-maximal effect.

SMILES	p53 reactivation	ELG1 genotox	Rab9 prom act	FLuc modulator	SMN2 splice enh	NPC1 promoter act
CCc1ccc(N2CCn3c2nc2c3c(=O)n(Cc3ccc(F)cc3)c(=O)n2C)cc1	x	x	x	9.53µM*	x	x
Cc1ccc(NC(=O)c2ccc3ccccc3n2)nc1	23.3%	9.2µM*	3.55µM*	1.69µM*	3.16µM*	2.51µM*
Cc1cc(C(=O)COc2ccccc2C(N)=O)c(C)n1CC1CCCO1 (centres undefined)	9.9%	-6.1%	-9.2%	u	-93.4%	-26.0%
COc1ccnc2c1c(=O)n(Cc1ccc(Cl)cc1Cl)c(=O)n2C	-16.4%	0.7%	-0.5%	6.4%	x	2.2%
Cc1nc(-n2nc(C)c(Cc3ccccc3Cl)c2C)sc1C(=O)N1CCC(C)CC1	x	x	x	1.1%	x	x
Nc1ccc(-c2nc3ccccc3s2)cn1	u	9.2µM*	1.58µM*	4.78µM*	x	1.26µM*
c1ccc(CCCc2nc(-c3ccccn3)no2)cc1	x	u	2.24µM*	16.9µM*	20µM*	2.82µM*
O=c1[nH]c(-c2ccc(-c3cccc(Cl)c3)o2)nc2ccccc12	24.8%	2.59µM*	x	x	x	x
O=c1oc(/C=C/c2ccco2)nc2sc3c(c12)CCC3	1.7%	0.3%	16.3%	0.953µM*	15.0%	17.8%
COCCCNC(=O)N1[C@H](c2cccs2)[C@@H](C)C(=O)[C@@H](C)[C@@H]1c1cccs1	x	x	x	-7.6%	x	x
COc1ccccc1/C=N/NC(=O)c1ccc(Br)cc1	4.6%	-5.1%	0.7%	13.5µM*	6.6%	-3.3%
Cc1cc(C)nc(NC(=O)c2cc3ccccc3o2)n1	u	4.9%	14.8%	-8.7%	-5.5%	14.7%
Cc1ccc(C)c(OCC(=O)Nc2cccc(C(=O)O)c2)c1C	u	u	u	10.7µM*	12.6µM*	u
Cc1ccc(OCCOCCOc2cccc3cccnc23)c(Br)c1	-9.9%	-2.8%	-2.8%	u	-13.6%	0.2%
Cc1ccc(NC(=O)c2cnc3ccccc3n2)cc1C	u	u	0.501µM*	2.39µM*	x	0.199µM*
COc1cccc(C(=O)NCc2ccc3c(c2)OCO3)c1OC	9.0%	3.1%	-0.1%	-1.9%	x	-2.2%
COC(=O)c1ccc(CN2[C@@H]3C[C@@H](O)CC[C@@H]3C[C@H]2C(=O)OC)cc1	x	x	x	x	7.6%	x
COc1ccc2c(c1)O[C@@H](c1cccc(C(F)(F)F)c1)[C@H](OC(=O)NCc1ccc3c(c1)OCO3)C2=O	x	x	x	x	-5.4%	x
O=C(NC(O)C(=O)c1ccccc1)c1ccc(F)cc1 (centres undefined)	9.6%	3.2%	-1.4%	-0.4%	x	1.2%
Cc1ccc(C(=O)NCCC(=O)N2CCCC2)cc1	u	23.1µM*	3.16µM*	10.7µM*	x	3.98µM*
Cc1ccc(OCc2cc(C(=O)NC(C)Cc3cccnc3)no2)cc1C (centres undefined)	15.9%	15.3%	u	13.5µM*	x	u
COC(=O)c1c(NC(=O)c2ccc([N+](=O)[O-])o2)sc2c1CCN(C(C)C)C2	-26.9%	6.4%	-1.8%	-0.9%	x	-21.7%
Cc1cc(C(=O)COC(=O)Cn2c(C(F)(F)F)nc3ccccc32)c(C)n1Cc1ccco1	5.6%	4.6%	7.1%	21.3µM*	-0.3%	0.0%
Cc1cccc(N2CCN(c3nc4ccccc4c4nnc(C)n34)CC2)c1C	x	x	x	1.6%	11.1%	x
COc1ccc2c(c1)CCc1c(C(=O)N3CCCc4ccccc43)noc1-2	10.3%	u	7.4%	13.5µM*	-17.5%	13.6%
CN(C)S(=O)(=O)c1cccc(NC(=O)COc2ccc(S(=O)(=O)N3CCOCC3)cc2Cl)c1	3.3%	-0.9%	x	x	x	x
C/C(=N\NC(=O)c1sccc1C)c1ccncc1	u	10.3µM*	3.16µM*	16.9µM*	x	u
Nc1c(C(=O)Nc2ccc3c(c2)OCCO3)nnn1Cc1cccc(F)c1	14.6%	u	3.16µM*	u	x	3.55µM*
COc1ccc(-c2cc3nc(C)c(CCC(=O)N4CCN(c5cc(C)ccc5C)CC4)c(C)n3n2)c(OC)c1	x	x	x	1.6%	6.7%	x
COc1ccc(C(=O)Cc2nnc(C)s2)cc1	u	u	u	19µM*	u	u

Assay outcomes (PubChem)
